High-throughput results: PubChem, National Center for Advancing Translational Sciences (NCATS)
L3MBTL1 block – qHTS Assay for the Inhibitors of L3MBTL1 | Lethal(3)malignant brain tumor-like protein 1 (Homo sapiens), Q9Y468 | AlphaScreen L3MBTL1–H3K9me1 peptide binding | Potency, µM (highest dose often 57.1 µM), inactives show top-dose activity, negative = inhibition, usual class: inhibitors | actives 0.66% (n = 230,000) | AID 485360, 2010; also: % is scaled to controls: 0 for no effect and ±100 for the full control effect; nearly all actives have a fitted effect of over 60% in size
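First, the protein-peptide complex forms for 30 min at room temperature (L3MBTL1 50 nM, biotinylated H3K9me1 peptide 75 nM). Next, compounds are pin-transferred and incubated 30 min. Finally, AlphaScreen beads are added and read after 30 min.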
JMJD2A Tudor – qHTS Assay for Inhibitors of JMJD2A-Tudor Domain; AlphaScreen JMJD2A-Tudor / H3K4me3 peptide binding; Potency, µM (doses to about 114 µM), for the others: at the highest dose activity change, negative = inhibition, actives largely listed as inhibitors; actives 4.4% (n = 390,000); AID 504339, 2011; also: % is scaled to controls: 0 for no effect and ±100 for the full control effect; nearly all actives have a fitted effect of over 50% in size
Target sequence (O75164 whole entry, looked up, the tested form may be a part): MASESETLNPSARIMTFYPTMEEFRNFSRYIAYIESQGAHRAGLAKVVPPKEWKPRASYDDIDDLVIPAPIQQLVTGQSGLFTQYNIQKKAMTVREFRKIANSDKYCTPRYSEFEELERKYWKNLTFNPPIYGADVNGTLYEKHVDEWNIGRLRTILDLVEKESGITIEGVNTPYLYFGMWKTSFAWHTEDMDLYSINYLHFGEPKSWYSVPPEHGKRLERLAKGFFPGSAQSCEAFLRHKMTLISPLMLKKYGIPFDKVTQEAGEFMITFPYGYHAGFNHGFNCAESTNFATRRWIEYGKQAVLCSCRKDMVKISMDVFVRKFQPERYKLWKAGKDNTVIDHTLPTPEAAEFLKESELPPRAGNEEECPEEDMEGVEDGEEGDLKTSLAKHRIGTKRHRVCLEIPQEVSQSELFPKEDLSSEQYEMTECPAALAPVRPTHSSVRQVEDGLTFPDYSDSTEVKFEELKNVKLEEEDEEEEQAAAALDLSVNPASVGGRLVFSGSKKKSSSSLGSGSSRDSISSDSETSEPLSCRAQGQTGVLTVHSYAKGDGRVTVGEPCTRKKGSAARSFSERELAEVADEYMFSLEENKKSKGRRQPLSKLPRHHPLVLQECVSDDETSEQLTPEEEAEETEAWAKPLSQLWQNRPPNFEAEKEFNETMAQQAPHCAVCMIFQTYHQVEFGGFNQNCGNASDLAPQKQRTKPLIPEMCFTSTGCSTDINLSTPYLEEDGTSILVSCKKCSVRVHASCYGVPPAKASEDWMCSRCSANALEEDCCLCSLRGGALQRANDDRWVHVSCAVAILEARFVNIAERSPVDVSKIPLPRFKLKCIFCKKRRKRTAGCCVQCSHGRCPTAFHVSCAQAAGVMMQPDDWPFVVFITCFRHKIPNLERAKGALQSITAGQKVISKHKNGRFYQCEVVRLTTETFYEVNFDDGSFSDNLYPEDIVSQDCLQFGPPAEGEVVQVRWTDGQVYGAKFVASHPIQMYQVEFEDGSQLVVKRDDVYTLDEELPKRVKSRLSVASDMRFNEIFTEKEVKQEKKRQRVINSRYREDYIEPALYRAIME
VDR inh – Inhibitors of the vitamin D receptor (VDR): qHTS | VDR-SRC2-3 peptide fluorescence polarization, 2 h | Potency, µM, for the others: max response, negative = inhibition, hits mostly inhibitors | actives 0.93% (n = 400,000) | AID 504847, 2011; also: % is scaled to controls: 0 for no effect and ±100 for the full control effect
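After 23 nl compound addition and a short centrifugation, plates sat for 2 hours at ambient temperature; polarization of fluorescence then indicated loss of VDR binding to peptide SRC2-3.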
HP1b chromo inh – HTS for Inhibitors of HP1-beta Chromodomain Interactions with Methylated Histone Tails; actives 0.56% (n = 390,000); AID 540317, 2011; AlphaScreen HP1-beta / biotin-H3K9me3 peptide binding; Potency, µM (highest dose often 114 µM), inactives show at the highest dose activity change, negative = inhibition, most hits filed as inhibitors; Chromobox protein homolog 1 (Homo sapiens), P83916; also: nearly all actives have a fitted effect of over 70% in size
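Compound inhibition of the preformed complex between 50 nM HP1-beta and 50 nM biotinylated H3K9me3 peptide was read by AlphaScreen. Buffer was PBS pH 7.4 with 0.01% Tween-20. Incubations ran 30 min at room temperature, with 10 ug/mL donor/acceptor beads.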
PLK1 PBD inh – qHTS for Inhibitors of PLK1-PDB (polo-like kinase 1 - polo-box domain): Primary Screen; Potency, µM, for inactives: max response, negative = inhibition, actives largely listed as inhibitors; Plk1 PBD binding of FITC phosphopeptide, fluorescence polarization; actives 2.8% (n = 360,000); also: series mostly up to about 57 µM; % is scaled to controls: 0 for no effect and ±100 for the full control effect; nearly all actives have a fitted effect of over 65% in size
BAZ2B inh – qHTS Assay for Inhibitors of BAZ2B | actives 4.4% (n = 360,000) | Bromodomain adjacent to zinc finger domain protein 2B (Homo sapiens), Q9UIF8 | Potency, µM (titrated, usually from 114 µM), for the others: at the highest dose activity change, negative = inhibition, usual class: inhibitors | AlphaScreen BAZ2B-H3K14Ac peptide displacement | AID 504333, 2011; also: % is scaled to controls: 0 for no effect and ±100 for the full control effect; nearly all actives have a fitted effect of over 60% in size
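AlphaScreen displacement: compounds (up to 110uM) incubated 30 min at room temperature with a preformed 50 nM BAZ2B/50 nM biotinylated H3K14Ac peptide complex in PBS pH 7.4 with Tween-20. Donor and acceptor beads at 10 ug/mL final added, 20 min light-protected before reading.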
Starred values were filed as active, the others as inactive; ? = inconclusive; / = no result shown; [ ] = remark or other dose. Rows were chosen to be rich in hits. Some 6.9% of all compounds tested hit in one or more screens of this group. Calls follow the shape of the dose curve; as a rule, active = well fitted curve in the direction sought with a large enough effect; inconclusive = small, poorly fitted or top-dose-only effect, or another doubt; inactive = no such curve, though single readings can be large; an effect the other way counts as inactive or inconclusive. Potency is read from the fitted curve at half-maximal effect.

SMILES	L3MBTL1 block	JMJD2A Tudor	VDR inh	HP1b chromo inh	PLK1 PBD inh	BAZ2B inh
COc1cc2[nH]c(=S)n(CC3CCCO3)c(=O)c2cc1OC (centres undefined)	/	79µM*	13%	24%	-5%	3%
CCCCN1C(=O)/C(=C2\SC(N3CCCCC3)=NC2=O)c2ccccc21	?	56µM*	-22%	16µM*	24µM*	-84%
O=C(NCc1ccccc1)c1ccc2nccnc2c1	/	-10%	-11%	38%	-4%	11%
CCC1(CC)C(=O)C2=C3C1[C@H](C(=O)OC)CC(C(=O)OC)C[C@H]3[C@H]1C(=O)N(C)C(=O)[C@H]1[C@H]2C (some centres undefined)	/	-17%	12%	23%	/	/
O=C(CCCCCN1C(=O)CCC1=O)Nc1ccc2c(c1)OCO2	1%	8%[11.4 µM]	-16%	-13%	24µM*	9%
CC(C)C[C@H](NC(=O)c1[nH]cnc1C(=O)N[C@@H](Cc1ccccc1)C(=O)OCc1ccccc1)C(=O)OCc1ccccc1	30%	?	-6%	36%	-11%	-2%
OC(COc1cccc2ccccc12)CN1CCN(c2ccccc2)CC1 (centres undefined)	/	50µM*	-2%	-23%	-3%	?
O=C1C=CC(=O)N1Cc1ccccc1	/	25µM*	16µM*	?	4.7µM*	?
C=CCn1c(-c2cccc(OCC)c2)n[nH]c1=S	6%	22µM*	13%	38%	-14%	-9%
Cc1ccc(CN2CCc3nc(N4CCN(c5ccccc5F)CC4)ncc3C2)s1	/	-19%	15%	14%	/	-28%
COc1ccc(NC(=O)CSc2ncccc2C(=O)O)cc1OC	/	-10%	2%	21%	/	56µM*
CC(C)C[C@@H](CNCC(=O)[C@H](CC(C)C)NC(=O)c1[nH]cnc1C(=O)N[C@H](CN)CC(C)C)NC(=O)c1nc[nH]c1C(=O)N[C@@H](Cc1ccccc1)C(=O)O	/	?	?	22%	21µM*	/
CCCCNC(=O)c1ccccc1C(=O)NCCCC	11%	14µM*	?	?	5.3µM*	4%
CO/N=C(/C(=O)N[C@@H]1C(=O)N2C(C(=O)O)=C(COC(N)=O)CS[C@H]12)c1ccco1	/	/	50µM*	/	/	/
Cc1ccc(OCC(=O)N2CC3(C)CC2CC(C)(C)C3)cc1 (centres undefined)	?	0%	0%	61%	-2%	10%
Cc1cccc(N2CCN(C(=O)c3cc(S(=O)(=O)N4CCOCC4)cn3C)CC2C)c1 (centres undefined)	/	-17%	11%	22%	-4%	-15%
CCN1CCCC1CNS(=O)(=O)c1ccc(Br)cc1 (centres undefined)	/	-21%	1%	32%	0%	-22%
N#Cc1c(NC(=O)c2ccc(Br)o2)n(-c2ccccc2)c2nc3ccccc3nc12	-7%	24%	8.9µM*	83%	?	-4%
COCCOC(=O)c1c(C)n(C)c2ccc(OC(=O)c3c(OC)cccc3OC)cc12	/	-19%	?	-21%	9.5µM*	-27%
Cc1ccc(NC(=S)Nc2cccc3cnccc23)cc1	/	-27%	?	-7%	27µM*	?
O=C(Nc1ccncc1)Nc1cccc(C(F)(F)F)c1	/	-11%	-3%	36%	-8%	1%
CCn1c(SCC(=O)Nc2c(C)cccc2C)nnc1-c1nonc1NC(C)=O	/	2%	13%	50%	/	-22%
CC(/C=N/n1c(-c2ccco2)n[nH]c1=S)=C\c1ccco1	-21%	45µM*	-6%	?	-29%	?
CCOc1cc(C(N)=O)cc(Br)c1OC	-2%	?	1%	-1%	30µM*	20%
CCCCC(=O)NS(=O)(=O)c1ccc(N=NN2CCOCC2)cc1	7%	-14%	-7%	21%	-5%	7%
SMILES	L3MBTL1 block	JMJD2A Tudor	VDR inh	HP1b chromo inh	PLK1 PBD inh	BAZ2B inh
COc1cc(NC(=O)Cn2cc(C(=O)c3ccc(F)cc3)c(=O)c3ccc(C)nc32)cc(OC)c1	/	-14%	8%	31%	/	9%[57.1 µM]
CCN(CC(=O)Nc1c(F)cccc1F)C(=O)c1ccc2c(c1)C(=O)N(c1ccccc1C)C2=O	/	/	/	/	1%	/
Cc1ccc(C(=O)C2=C(O)C(=O)N(Cc3ccco3)C2c2cccc(Cl)c2)o1 (centres undefined)	/	25µM*	?	1%	-12%	?
Cc1ccc(C(=O)c2cn(CC(=O)Nc3ccc4c(c3)OCCO4)c3nc(C)ccc3c2=O)cc1	/	-25%	22%	8%	/	7%[57.1 µM]
Cc1cc2c(s1)c1cnn(Cc3cc(OC(F)(F)F)ccc3F)c(=O)c1n2C	/	-11%	/	/	/	/
COc1ccc(CCNC(=O)CCc2c(C)nc3nc(C)nn3c2C)cc1OC	/	-10%	0%	31%	/	-10%
COc1ccc2[nH]c(O)c(N=NC(=O)Cc3cccs3)c2c1	/	28µM*	-1%	-24%	-13%	35µM*
COc1ccc(/C=N/Nc2cc(N(C)C)nc(N(C)C)n2)cc1	-10%	?	-5%	?	-1%	50µM*
Cn1c(SCc2ccccc2F)nnc1-c1ccccn1	-15%[11.4 µM]	-5%	-14%	32%	-7%	56µM*
CCn1c(CCC(=O)O)nc2cc(S(=O)(=O)N(C)C)ccc21	6%	-4%	4%	50%	-4%	/
c1cncc(-c2nc(NCCCn3ccnc3)c3ccccc3n2)c1	/	20µM*	7%	21%	-2%	10µM*
COC(=O)c1ccc(NC(=O)N2CCN(Cc3cc(=O)n4nc(-c5ccc(C)cc5)sc4n3)CC2)cc1	/	-11%	5%	15%[57 µM]	/	1%
CCn1c(SCC(=O)Nc2nc(-c3ccccc3)cs2)nc2c1c(=O)n(C)c(=O)n2C	3%	1%	2%	23%	4%	-23%
CCOC(=O)c1nc(S(C)(=O)=O)ncc1Cl	-8%	-7%	56µM*	39%	21µM*	6%
N#Cc1c(-c2ccccc2Cl)cc(-c2ccccc2)[nH]c1=S	-3%	/	/	/	/	-12%
CCc1ccc(NC(=O)C(=O)NCCc2sc(-c3ccc(C)cc3)nc2C)cc1	/	-21%	-10%	13%[57 µM]	/	5%
CCN1C(=O)c2cccc3cccc1c23	/	32µM*	-10%	9%	21µM*	36%
CCS(=O)(=O)Nc1c(C(=O)O)[nH]c2ccccc12	-3%	89µM*	-1%	-6%	-25%	-31%
Cn1c(C(=O)NCc2ccco2)cc2c(=O)[nH]c3ccccc3c21	-3%	100µM*	2%	47%	?	-8%
